Bioassay records as filed in PubChem.
HCV inh: blocks hepatitis C virus; Huh7.5.1 HCVcc-Cre infection, luciferase reporter, 44 h; Potency, µM (series often up to 41.8 µM), actives largely listed as inhibitors; actives 3.4% (n = 340,000)
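1,000 cells/well; 4 h culture; + compound; + HCVcc-Cre (~0.5 moi); 44 h; luciferase substrate, RT 15 min; read 15 sec.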
FMDV antiviral: blocks foot and mouth disease virus | FMDV antiviral cell-based qHTS | Potency, µM (doses to about 57.9 µM), most hits filed as inhibitors | actives 1.2% (n = 410,000) | AID 1159524; calls by dose curve; tested in HEK293T cells; further: read-out not given here; nearly all actives have a fitted effect of over 45% in size
HCMV antiviral: inhibitors of human cytomegalovirus. activity change, negative = inhibition, % at 57.5 µM. HFF cells, HCMV-luciferase reporter, 72 h; hits give low values. actives 4.5% (n = 410,000). AID 1259415; in the data active means activity change below about -60%; inconclusive means no clear call, values can overlap the other calls; inactive means above about -39%
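Compounds were evaluated in HFFs infected with an HCMV luciferase reporter virus (MOI 1 PFU/cell). Luciferase in lysates collected 72 h post infection served as the replication measure.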
Vaccinia mCherry: vaccinia inhibition (mCherry reporter) | actives 0.63% (n = 310,000) | Potency, µM (highest dose often 36.5 µM), hits mostly inhibitors | AID 720579 | Vaccinia virus mCherry reporter infection, fluorescence; calls by dose curve; tested in A549 cells; further: nearly all actives have a fitted effect of over 35% in size
Vaccinia Venus: vaccinia inhibition (Venus reporter). Vaccinia virus Venus reporter expression, fluorescence. Potency, µM (series often up to 36.5 µM), most hits filed as inhibitors. AID 720580. actives 0.46% (n = 330,000); calls by dose curve; tested in A549 cells; further: nearly all actives have a fitted effect of over 30% in size
FBPA Giardia inh: blocks Giardia fructose-bisphosphate aldolase activity; A8B2U2; purified Giardia FBPA; Potency, µM (highest dose often 59.6 µM), most hits filed as inhibitors; actives 0.71% (n = 290,000); AID 2451; further: nearly all actives have a fitted effect of over 55% in size
Target sequence (A8B2U2 whole entry, looked up): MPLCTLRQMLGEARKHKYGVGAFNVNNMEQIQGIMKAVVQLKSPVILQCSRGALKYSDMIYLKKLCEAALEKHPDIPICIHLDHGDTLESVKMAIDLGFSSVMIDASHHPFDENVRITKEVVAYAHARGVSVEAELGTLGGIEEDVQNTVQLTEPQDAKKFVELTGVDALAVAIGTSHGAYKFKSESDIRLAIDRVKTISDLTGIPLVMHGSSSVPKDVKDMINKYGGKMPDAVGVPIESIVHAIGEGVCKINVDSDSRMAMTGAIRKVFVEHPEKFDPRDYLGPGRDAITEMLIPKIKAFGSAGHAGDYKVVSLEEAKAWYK
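40 nM FBPA preincubated 10 min at RT with compound (up to 57.5 uM final), then substrate plus GAPDH/TPI/NAD/arsenate coupling and diaphorase/resazurin added. Fluorescence read after 20 min at RT, 525/598 nm.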
Numbers stand for hits; 0 = inactive; ? = inconclusive; - = not tested or not shown; [ ] = remark or other dose. Most compounds without a hit are left out; they make up all but 7.5% or so of the library. Unless noted, the call rests on the fitted dose curve; in most records, active means well fitted curve in the direction sought with a large enough effect; inconclusive means small, poorly fitted or top-dose-only effect, or another doubt; inactive means no such curve, though single readings can be large; an effect the other way counts as inactive or inconclusive.

SMILES | HCV inh | FMDV antiviral | HCMV antiviral | Vaccinia mCherry | Vaccinia Venus | FBPA Giardia inh
COc1cccc(N2CC(O)=C(c3nc4ccccc4c(=O)[nH]3)C2=N)c1 | ? | - | - | ? | 2.82µM | 0
COc1ccc(Br)cc1CNC(=O)CCSCc1ccc(Cl)cc1 | - | 0 | 0 | 0 | 0 | -
COCCOc1nc2c(c(=O)n(C)c(=O)n2C)n1Cc1cccc(OC)c1 | 11µM | ? | ? | - | 0 | 0
COC(=O)c1ccc(OCC(O)CN2C(=O)c3ccccc3S2(=O)=O)cc1 (stereo not given) | 5µM | 0 | 0 | 0 | 0 | 0
COc1ccc2[nH]c(C(=O)N/N=C/c3ccccc3OC)cc2c1 | 0 | 0 | 0 | - | - | 0
CC(C)(C)OC(=O)NCc1ccc(CNC(=O)c2nc[nH]c2C(=O)N2CCc3ccccc3C2)cc1 | ? | 40µM | 0 | 0 | 0 | -
CCOC(=O)c1c(NC(=O)c2cc(-c3cccc(Cl)c3)on2)sc(C(C)=O)c1C | - | 0 | 0 | 0 | 0 | -
O=c1[nH]c(/C=C/c2ccccc2OC(F)F)nc2c1cnn2-c1ccccc1 | 0 | 0 | ? | 0 | 0 | 0
N#Cc1ccccc1NC(=O)CSc1ccc([N+](=O)[O-])cn1 | 0 | 0 | -65.8 | 0 | 0 | 0
C[C@@H]1CN([C@H](C)CO)C(=O)c2c(c3ccccc3n2C)-c2ccccc2CO[C@H]1CN(C)Cc1ccc(C(F)(F)F)cc1 | - | ? | -106.5 | ? | ? | -
COc1ccc(-n2nnnc2SCC(=O)Nc2ccccc2N2CCOCC2)cc1OC | 0 | 0 | 0 | - | - | 0
O=C(/C=C\c1ccc2c(c1)OCO2)Nc1nnc(SCC(=O)OCc2ccccc2)s1 | 0 | - | 0 | - | - | 0
O=C(OCCc1cc2ccccc2c(=O)o1)c1ccccc1C(F)(F)F | 22.4µM | 0 | 0 | 0 | 0 | -
COc1ccccc1-c1ccnc(-n2ncc(C(=O)N[C@H]3CCCCNC3=O)c2C2CC2)n1 | - | 0 | - | 0 | 0 | -
CCOc1ccc(S(=O)(=O)Nc2cccc(OC)c2)cc1 | 10µM | 0 | ? | - | - | 0
COc1ccc(-c2c[n+]3c(n2-c2ccccc2)SCC3)cc1OC | 0 | 0 | ? | 0 | 0 | 0
Cc1ccccc1OCC(=O)Nc1ccc(C(=O)OCc2cc(=O)n3ccsc3n2)cc1 | - | ? | 0 | 0 | 0 | -
CC(=O)/C(C#N)=C1\NC(=O)C(Cc2ccccc2Cl)S1 (stereo not given) | 0 | 0 | -95 | ? | 0 | 0
Cc1ccc(NC(=O)C(=O)NN=C2CCCC2)cc1C | 0 | 0 | -104 | 0 | 0 | 0
CC1CCN(C(=O)Cn2c3ccc(F)cc3c3nc4n(c(=O)c32)CCCS4)CC1 | ? | ? | 0 | - | - | -
COc1ccc(C(=O)NC2CCN(CC(=O)NCc3ccccc3)CC2)cc1 | 0 | 0 | 0 | 0 | 0 | -
COC(=O)c1c(OCc2ccccc2)cc(=O)n2c1CCN(Cc1cccc(C)n1)CC2 | - | 0 | - | 0 | 0 | -
Cc1ccccc1NC(=S)NCCc1c[nH]c2ccccc12 | 0 | 0 | 0 | ? | 0 | 0
COc1ccc(NC(=O)CN2CCN(Cc3ccccc3Cl)S2(=O)=O)cc1Cl | - | 0 | ? | 0 | 0 | -
COc1cc(NC(=O)CN2C(=O)COc3ccc(S(=O)(=O)NC4CCCC4)cc32)cc(OC)c1 | - | 0 | 0 | 0 | 0 | -
SMILES | HCV inh | FMDV antiviral | HCMV antiviral | Vaccinia mCherry | Vaccinia Venus | FBPA Giardia inh
C[C@@H]1[C@H]2[C@@H]3CC[C@@H](C3)[C@H]2CN[C@H]1c1cn(Cc2ccccc2)c2ccccc12 | 22.4µM | 0 | 0 | 0 | ? | -
COc1ccc(-c2noc(COc3cc(C)ccc3C)n2)cc1OC | - | 0 | 0 | 0 | 0 | -
COc1ccc2nc(SCC(=O)NCc3ccccc3)[nH]c2c1 | 0 | 0 | 0 | - | - | 0
O=C(CSc1nnc(Nc2ccccc2F)s1)Nc1cccc(S(=O)(=O)N2CCCCC2)c1 | 13µM | ? | 0 | ? | ? | 0
OC(CN1CCCCC1)c1ccc2c3c(cccc13)CC2 (stereo not given) | ? | 0 | 0 | ? | 0 | -
CC(C)n1ncc2c(C(=O)Nc3cccc(S(=O)(=O)N(C)C)c3)cc(C3CC3)nc21 | ? | ? | 0 | 0 | 0 | -
Cc1sc2ncnc(Sc3ccccc3C(=O)Nc3ccc(C#N)cc3)c2c1C | 25µM | 0 | ? | ? | 0 | 0
CCn1nc(NC(=O)c2cccs2)c2cc3ccccc3nc21 | 25µM | 0 | 0 | - | - | 0
O=C(c1cc2nc(-c3ccccc3)cc(-c3ccccc3)n2n1)N1CCN(C(=O)c2ccco2)CC1 | 14.1µM | 0 | 0 | - | ? | 0
Cc1cc(F)ccc1S(=O)(=O)Nc1ccccc1C(=O)NC1CCN(Cc2ccccc2)CC1 | ? | 0 | 0 | ? | 10µM | -
CCCC(NC(=O)CCl)c1ccccc1 (stereo not given) | ? | ? | -72 | 0 | 0 | 0
COc1ccc(CCNC(=O)CCCn2c(=O)c3ccccc3n(CC(=O)Nc3ccc(C)cc3Cl)c2=O)cc1OC | - | 0 | 0 | 0 | 0 | -
O=C(Nc1ccc2c(c1)OCO2)c1cc(C2CCCCN2C(=O)c2ccc3c(c2)CCO3)on1 (stereo not given) | - | 0 | ? | 0 | 0 | -
COc1cc(COc2ccc3c(C)c(Cc4ccccc4)c(=O)oc3c2C)cc(OC)c1OC | 6.3µM | ? | 0 | 0 | 0 | 0
COc1ccc(S(=O)(=O)Nc2ccc(F)c(F)c2)cc1Cl | 0 | - | 0 | ? | 0 | 0
C#CCOCCOCCOCCNc1nc(N2CCN(C(=O)CCCCCCCCCCNC(=O)Cn3cc(CCCCCN)nn3)CC2)nc(N2CCN(C(=O)CCCCCCCCCCNC(=O)Cn3cc(C[C@@H](C)O)nn3)CC2)n1 | ? | 0 | - | 0 | ? | -
O=C(Nc1ccc(N2CCOCC2)c(Cl)c1)c1c(F)c(F)c(F)c(F)c1F | 8.9µM | ? | 0 | 0 | 0 | 0
Cc1nc(N2CCN(c3ccccn3)CC2)c2c(C)c(C(=O)N3CCN(c4ccccc4F)CC3)sc2n1 | 31.6µM | ? | 0 | 0 | 0 | -
CC(=O)c1cccc(-c2ccnc3c2CC(C(=O)NCc2ccc(F)c(F)c2)O3)c1 (stereo not given) | - | 0 | 0 | 0 | ? | -
c1ccc(Cn2c(Cn3c(-c4cnccn4)nc4ccccc43)nc3ccccc32)cc1 | - | 0 | 0 | 0 | 0 | -
c1ccc2c(Nc3nc(N4CCOCC4)c4ccccc4n3)cccc2c1 | ? | 28µM | 0 | ? | 0 | 0
CN(C)CCNC(=O)c1ccc(Sc2ccc(Br)cc2)c([N+](=O)[O-])c1 | ? | 0 | ? | 10µM | ? | 0
Cc1ccc(-c2cc(C(=O)N/N=C/c3ccco3)n[nH]2)s1 | 0 | 0 | 0 | 0 | 0 | 0
Cc1ccc2cc(CCl)c(Cl)nc2c1 | 10µM | ? | 0 | 0 | 0 | 0
N#CCSc1nc2c(cc1C#N)CCCCCC2 | ? | 0 | -68.2 | 0 | 0 | 0
SMILES | HCV inh | FMDV antiviral | HCMV antiviral | Vaccinia mCherry | Vaccinia Venus | FBPA Giardia inh
COc1ccc(C[C@H]2c3cc(O)c(OC)cc3CC[N+]2(C)[O-])cc1O (stereo not given in full) | ? | 0 | 0 | 0 | 0 | 0
CCOC(=O)CSc1ccc(C(=O)NCCN2CCOCC2)cc1[N+](=O)[O-] | 0 | 0 | 0 | 0 | 0 | 0
COc1ccc(N2CCN(C(CNC(=O)c3cccc(OC)c3)c3cccnc3)CC2)cc1 (stereo not given) | - | 0 | 0 | 0 | 0 | -
O=C(CN1CCCC(O)C1)N1c2ccccc2Sc2ccc(C(F)(F)F)cc21 (stereo not given) | 0 | ? | 0 | - | 0 | 0
Cc1ccc(CNc2nc(NCc3ccccc3)nc3ccsc23)c(C)c1 | - | ? | -63 | ? | ? | -
CCOc1ccc(C(CC(=O)O)NC(=O)COc2ccc3ccccc3c2)cc1OC (stereo not given) | 0 | 0 | 0 | - | - | 0
